This is part of a sample that, as a whole, favours compounds with a hit. Of some 83,000 tested, about 20% had one in any assay.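 The endpoint reported here, percent growth, reads 100 for growth as untreated, 0 for no net growth and -100 for all cells dead.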 Active and inactive are the calls of the source.

The results in this text go back to PubChem BioAssay (NCI).

In this assay the test system is MOLT-4 leukemia. The assay can be described thus: NCI-60 one-dose screen, 48 h (100 = growth as untreated, 0 = no growth, -100 = all killed). The settings on record: 10 µM unless noted. How it is done:
Growth inhibition of the MOLT-4 human tumor cell line is measured as a screen for anti-cancer activity. Cells are grown in 96 well plates and exposed to the test compound for 48 hours. Compounds are tested at a single concentration, which is 10^-5 M for most compounds. The reported endpoint is percent growth (GI% or GIPRCNT), where numbers from 0 - 100% represent growth inhibition, and numbers from -100% - 0 represent cell death. For example, a value of 40 represents 60% growth inhibition. A value of 0 means no net growth occurred over the course of the experiment. A value of -40 indicates 40% of cells at the beginning of the experiment died by the end of the experiment. A value of -100 means all cells are dead at the end of the experiment.
NCI-60 Human Tumor Cell Lines Screen was performed using the standard one-dose NCI protocol, which is described in more detail at https://dtp.cancer.gov/discovery_development/nci-60/default.htm.
Compounds with GIPRCNT values below 10 were considered active. Activity score was based on GIPRCNT using the following formula: […]
Score is 0 for GIPRCNT values of 100 or above, 50 for GIPRCNT values of 0, and 100 for GIPRCNT values of -100.
On to `Oc1ccc(CCC2CCCC(CCc3ccc(OCCF)cc3)N2)cc1` (stereo not given), for which the growth is 76.2% (inactive).
On to `C#CCC(C)(O)/C=C/C1=C(C)CCCC1(C)C` (stereo not given), for which the growth is 101% (inactive).
Take `NCCn1cc(-c2nc(-c3c[nH]c4ncccc34)cs2)c2cc(Br)ccc21`: the growth is 41.8% (inactive).
Consider `O=S(=O)(NCCNc1cc(-c2cn(-c3ccccc3)nc2-c2cccc(O)c2)ccn1)c1ccc(C(F)(F)F)cc1`, for which the growth was 4.81% (active).
As for `NNC(=O)c1nc2ccccc2[nH]1`, the growth was 79.8% (inactive).
For `C[Si](C)(C)Cc1ccccc1`, the growth was 118% (inactive).
With `CC(=O)OC(C)COc1ccc(-c2ccccc2)cc1` (stereo not given), the growth was 100% (inactive).
Take `CC(C)=CCC/C(C)=C/CC/C(C)=C/CC/C(C)=C/CSC[C@H](NC(=O)CCCCCN1CCN(C)CC1)C(=O)NC1CCCCC1`: the growth is 45.2% (inactive).
For `C=C(C)[C@@H]1CC[C@]2(C(=O)N3CCCNCC3)CC[C@]3(C)[C@H](CC[C@@H]4[C@@]5(C)CCC(=O)C(C)(C)[C@@H]5CC[C@]43C)[C@@H]12`, the growth was 63.3% (inactive).
As to `Cn1cc(-c2csc(-c3cn(CCCN4CCCCC4)c4ccc(F)cc34)n2)c2cccnc21`, the growth was 70.4% (inactive).
`COC(=O)[C@]12CC[C@@H](C)[C@H](C)[C@@H]1C1=CC[C@@H]3[C@@]4(C)C[C@@H](O)[C@H](O)[C@@](C)(CO)C4=CC[C@@]3(C)[C@]1(C)CC2`: the growth is -47.4% (active).
As for `COC(=O)[C@]12CC[C@@H](C)[C@H](C)[C@@H]1C1=CC[C@@H]3[C@@]4(C)C=C(O)C(=O)C(C)=C4CC[C@@]3(C)[C@]1(C)CC2`, the figure is -15.9% (active); as for `CC(=O)O[C@H]1CC[C@@]2(C)[C@@H](CC[C@@H]3[C@@H]2CC(=O)[C@@]2(C)[C@H]3C[C@@H](C3CCCC3=O)[C@@H]2C(C)=O)C1` (stereo not given in full), 86.1% (inactive).
For the compound `N#CCCCCCn1c2ccccc2c2c3[nH]c(=O)[nH]c(=O)c3c3c4ccccc4n(CCCCCC#N)c3c21`, the growth is 69.5% (inactive).
As to `Cc1csc(Nc2nc(-c3cccc(Br)c3)nc(C(Cl)(Cl)Cl)n2)n1`, the growth is 80.7% (inactive).
As for `NC(N)=N/N=C/c1ccc(-c2ccc(-c3ccc(Cl)cn3)s2)cc1`, the growth was 73.7% (inactive).
In the case of `COc1ccc(-c2nc3c(c(C)nn3-c3ccc(F)cc3)c(=O)[nH]2)cc1` it was 98.1% (inactive); in that of `Cc1ccc2oc(=O)cc(-c3sc(N4CCCCC4)nc3-c3ccccc3)c2c1`, 97.3% (inactive).
In the case of `C/C(=N/NC(N)=S)C(=O)O` it was 27.7% (inactive); in that of `Cn1cc(-c2csc(-c3cn(CCNC(=O)OC(C)(C)C)c4ccc(F)cc34)n2)c2cccnc21`, 31.8% (inactive).
Consider `CCCCn1c(-c2ccc(O)cc2)cn2c3c(=O)[nH]c(=O)n(C)c3nc12`, for which the growth was 58.6% (inactive).
Consider `C[C@H]1OC(=O)/C=C/[C@@H](O)[C@@H](O)CCCCCCCC[C@@H]1O`, for which the growth is 106% (inactive).
Turning to `CC(C)(C)c1ccc(OP(=S)(N/N=C/c2ccccc2O)Oc2ccc(C(C)(C)C)cc2)cc1`, the growth is 43.7% (inactive).
With `C[C@H]1[C@H]2C3=CC[C@@H]4[C@@]5(C)C/C(=C/c6ccco6)C(=O)C(C)(C)[C@@H]5CC[C@@]4(C)[C@]3(C)CC[C@@]2(C(=O)N2CCOCC2)CC[C@@H]1C`, the growth is 6.22% (active).
Turning to `Cc1cc(N2CCOCC2)nc(N(CCCNc2ccnc3cc(Cl)ccc23)Cc2ccco2)n1`, the growth is 9.42% (active).
For `Cc1ccc(N(CC(=O)Nc2ccc(S(=O)(=O)N3CCC(N4CCCC4)CC3)cc2)S(=O)(=O)c2ccc(Cl)cc2)cc1`, the growth is 2.28% (active).
As to `N=c1ccc2nc3c(cc(N)c4ccccc43)oc-2c1`, the growth was -44% (active).
On to `Nc1c(C(=O)Nc2cccc3ccccc23)sc2nc3c(cc12)CCCC3`, for which the growth was 20.7% (inactive).
In the case of `CCOc1ccc(NC(=O)c2ccoc2COc2ccccc2)cc1` it was 97% (inactive); in that of `c1ccc2c(-c3nc(-c4c[nH]c5ncccc45)cs3)c[nH]c2c1`, 85.6% (inactive).
For `Cn1cc(-c2nc(-c3c[nH]c4ncccc34)cs2)c2ccccc21`, the growth is 77.8% (inactive).
As to `Cc1nnc2nc(N)[nH]n2c1=O`, the growth is 74.7% (inactive).
In the case of `N#C/C(=C\c1ccc(-c2ccc(Br)cc2)o1)c1nc(-c2cccs2)cs1`, the growth is 97% (inactive).
As for `COc1cc(/C=C/c2cc(/C=C/c3ccc(O)c(OC)c3)n(-c3ccccc3)c(=O)n2)ccc1O`, the growth was 31.5% (inactive).
As for `COC(=O)[C@]12CC[C@@H](C)[C@H](C)[C@@H]1C1=CC[C@@H]3[C@@]4(C)C[C@@H](OC(C)=O)[C@H](OC(C)=O)[C@@](C)(COC(C)=O)[C@@H]4[C@H](O)C[C@@]3(C)[C@]1(C)CC2`, the growth is 3.95% (active).
Take `CCN(CC)C(=O)CCCCCn1c2ccccc2c2c3c(c4c5ccccc5[nH]c4c21)C(=O)N(O)C3=O`: the growth was -0.333% (active).
In the case of `CN(C)c1cccc2[nH]c(-c3[nH]ncc3Nc3ccnc(N)n3)nc12` it was 1.65% (active); in that of `CC/C(=N/NC(N)=O)c1ccccc1`, 98% (inactive).
Consider `COc1ccc(-c2c(-c3nc4ccc(N5CCOCC5)cc4[nH]3)[nH]c(C)c2C(C)=O)cc1`, for which the growth is 51.9% (inactive).
As for `Cc1cc2nc3c4cc(Cl)ccc4n(CCN(C)C)c3nc2cc1C`, the figure is 2.26% (active).
